# Source: PubChem
# Most compounds without a hit are left out; they make up all but 3.8% or so of the library.
# rRNA inh HTS – selective bacterial rRNA inhibition in E. coli; E. coli WT GFP vs humanized-ribosome RFP mutants, fluorescence, 24 h; active compounds read low; DMSO median 0, no signal -100; GFP signal change (wild-type ribosome), % (test concentration not listed); 1.6% of 350,000 active;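 active = significant combined selectivity score with lowered wild-type GFP, culture density cut under 30%, mutant RFP and density less affected; inactive = any of these conditions unmet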
# FGF22 binding – shifts melting point of recombinant human FGF22; recombinant FGF22 thermal shift, SYPRO orange fluorescence; percent of sucrose octasulfate shift, DMSO zero; activity (Tm shift, normalised), % at 9.99 µM; 1.5% of 340,000 active; AID 651658;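 active = mean Tm shift, scaled 0 neutral to 100 positive control, at about 1.3% or above, every replicate too, limit read from the data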
# ADAM10 inh – ADAM10 inhibition, QFRET primary screen | 0.62% of 370,000 active | inhibition, % at 7 µM | recombinant ADAM10, EDANS/DABCYL FRET peptide cleavage, 3 h | O14672;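 active = inhibition above a per-campaign cutoff equal to the mean of compounds falling between control-based bounds plus 3 SD, cut at about 20% in these data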;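 note: 0% = DMSO wells while the 100% control is not disclosed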
# proKLK7 act – proKLK7 (human) activation, primary screen | purified proKLK7, EDANS-DABCYL substrate fluorescence; 100% is mature enzyme control, 0% vehicle | activation, % at 7 µM | 0.9% of 370,000 active | AID 652039;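 active = activation above the mean of all tested compounds plus 3 SD, computed per campaign excluding outliers beyond control limits, cut at about 13% in these data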
# ADAM17 inh – ADAM17 inhibition, QFRET primary screen | P78536 | recombinant ADAM17, EDANS/DABCYL FRET peptide cleavage | inhibition, % at 6.95 µM | 0.83% of 370,000 active | AID 720648;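 active = inhibition above the mean of compounds lying between control limits plus 3 SD, set per campaign, cut at about 8.5% in these data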;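 note: 0% = DMSO-only wells as the low control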
# Target sequence (P78536 215-824 limits assumed): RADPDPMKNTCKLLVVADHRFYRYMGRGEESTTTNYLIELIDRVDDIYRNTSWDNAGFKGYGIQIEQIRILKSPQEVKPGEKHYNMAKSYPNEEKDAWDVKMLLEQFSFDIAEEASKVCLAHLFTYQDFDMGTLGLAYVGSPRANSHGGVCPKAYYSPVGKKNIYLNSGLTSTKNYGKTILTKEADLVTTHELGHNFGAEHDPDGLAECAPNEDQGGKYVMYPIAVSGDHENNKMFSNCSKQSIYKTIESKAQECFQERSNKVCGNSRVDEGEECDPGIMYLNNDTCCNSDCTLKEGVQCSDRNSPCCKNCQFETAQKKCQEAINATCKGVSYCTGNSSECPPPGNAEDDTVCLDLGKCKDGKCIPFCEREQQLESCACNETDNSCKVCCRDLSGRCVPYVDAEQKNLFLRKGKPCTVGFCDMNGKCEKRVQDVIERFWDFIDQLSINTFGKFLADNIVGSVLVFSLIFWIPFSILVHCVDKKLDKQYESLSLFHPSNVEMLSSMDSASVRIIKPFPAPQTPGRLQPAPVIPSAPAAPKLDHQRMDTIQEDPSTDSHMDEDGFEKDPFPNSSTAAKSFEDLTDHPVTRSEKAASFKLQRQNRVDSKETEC
# ADAM10 confirm – human ADAM10 inhibition, confirmation; shares compounds with ADAM10 inh; ADAM10 QFRET peptide cleavage, EDANS fluorescence; inhibition, % at 6.95 µM; 1% of 2,100 active; AID 743208;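 active = inhibition above about 20% chosen separately for each screening run, limit read from the data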;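 note: 0% = DMSO wells and 100% = marimastat wells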
# ADAM17 ctr – inhibits human ADAM17 in ADAM10 exosite counter-screen. AID 743214. 0.5% of 2,100 active. inhibition, % at 6.95 µM. shares compounds with ADAM10 inh. ADAM17 QFRET peptide cleavage, EDANS fluorescence;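 active = mean triplicate inhibition above the solvent-only control wells' mean plus 3 SD, cut at about 12% in these data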;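 note: 0% = DMSO wells and 100% = marimastat wells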
# ADAM10 ctr – inhibits human ADAM10 in ADAM17 exosite counter-screen; recombinant ADAM10, EDANS/DABCYL FRET peptide cleavage, 3 h; AID 743256; inhibition, % at 6.95 µM; shares compounds with ADAM17 inh; 47% of 2,900 active;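 active = mean inhibition over the triplicate runs exceeds the activity threshold set in the earlier primary screen, cut at about 20% in these data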;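 note: 0% = DMSO wells and 100% = marimastat wells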
# ADAM17 confirm – confirmation of inhibitors of human ADAM17; recombinant ADAM17, EDANS/DABCYL QFRET peptide cleavage; inhibition, % at 6.95 µM; shares compounds with ADAM17 inh; 65% of 2,900 active;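 active = mean inhibition across replicates above the hit cutoff set in the primary screen, cut at about 8.5% in these data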;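 note: 0% = DMSO wells and 100% = marimastat wells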
# Numbers without * were called inactive; · = not tested or not shown.
SMILES,rRNA inh HTS,FGF22 binding,ADAM10 inh,proKLK7 act,ADAM17 inh,ADAM10 ctr,ADAM17 confirm,others
Oc1ccc(Cl)cc1Cc1ccccc1,-54,0,0,0,8.7*,18,7,
COc1cccc(-c2ccc([C@@H]3[C@H]4CN(C(=O)Cc5ccncc5)CCCCN4[C@H]3CO)cc2)c1,-3,1,·,·,·,·,·,
COC(=O)[C@H]1[C@H](CO)[C@H]2Cn3c(ccc(/C=C/c4ccccc4)c3=O)[C@@H]1N2C(=O)C1CCC1,-6,0,·,·,·,·,·,
CCC(=O)N1[C@@H]2c3ccc(C4=CCCC4)c(=O)n3C[C@H]1[C@H](CO)[C@H]2C(=O)OC,1,0,·,·,·,·,·,
COC(=O)C1=C(C(=O)OC)C2c3ccccc3C1c1ccccc12,-11,1,12,0,11*,7,3,
COC(=O)C1=C(c2ccccc2OCc2ccccc2)C[C@@H]2CC[C@H]1N2C(=O)NCc1ccc(N(C)C)cc1,4,0,14,1,5,·,·,
O=P(NS(=O)(=O)c1ccccc1)(Oc1ccccc1)Oc1ccccc1,·,·,2,0,8.7*,-2,2,
COc1ccccc1OCCCn1cc(C(=O)C2CC2)c2ccccc21,-33,0,6,0,0,·,·,
COc1ccccc1OCCCn1cc(C(C)=O)c2ccccc21,-12,0,5,0,10*,-3,4,
COc1ccc(C(c2nnnn2Cc2ccccc2)N2CCC3(CC2)C(=O)NCN3c2ccccc2)cc1 (stereo not given),-11,-1,11,0,5,·,·,
CCC(C)C1NC(=O)C(NC(=O)C(CC(C)C)N(C)C(=O)C2CCCN2C(=O)C(C)O)C(C)OC(=O)C(Cc2ccc(OC)cc2)N(C)C(=O)C2CCCN2C(=O)C(CC(C)C)NC(=O)[C@H](C)C(=O)[C@H](C(C)C)OC(=O)CC1O (stereo not given in full),4,0,26*,0,12*,2,5,ADAM10 confirm=0;ADAM17 ctr=-1
Cc1ccc(OCCOc2cccc(C=C3C(=O)NC(=O)NC3=O)c2)cc1,6,-1,10,0,9.2*,-2,-1,
COC(=O)[C@@H]1[C@@H](CO)[C@@H]2Cn3c(ccc(C4=CCCCC4)c3=O)[C@H]1N2C(=O)Cc1ccccn1,-3,0,·,·,·,·,·,
O=C(Cc1cccnc1)N1CCCCN2[C@H](CO)[C@@H](c3ccc(C#CC4CCCC4)cc3)[C@H]2C1,-60,0,·,·,·,·,·,
COC(=O)C1=C(c2ccc(OC(F)(F)F)cc2)C[C@@H]2CC[C@H]1N2C(=O)NCc1cccc2ccccc12,7,0,30*,0,8.7*,21*,10*,
S=C(NCCc1ccccc1)N1Cc2ccc(Br)cc2-n2nncc2C1,-20,0,17,1,11*,25*,14*,
CCCCn1c(O)c(C=NCc2ccc3c(c2)OCO3)c(=O)[nH]c1=O,11,0,-4,0,-2,·,·,
C[C@]12CCC(=O)C=C1CC[C@@H]1C2CC[C@]2(C)C(=O)CCC12 (stereo not given in full),-38*,0,-3,1,9.9*,2,2,
COc1ccc(OCC(=O)Nc2ccc(Cl)cc2C(=O)c2ccccc2)cc1,·,·,12,0,9.1*,-3,-1,
CCC(c1nnnn1Cc1ccccc1)N1CCC2(CC1)C(=O)NCN2c1ccccc1 (stereo not given),-28,0,2,0,10*,18,12*,
COC(=O)C1=C(c2ccccc2OCc2ccccc2)C[C@@H]2CC[C@H]1N2C(=O)NCc1ccc(OC)c(OC)c1,-16,0,16,1,12*,6,6,
O=C1CNC[C@@H]2[C@@H](c3ccc(Br)cc3)[C@H](CO)N12,4,0,·,·,·,·,·,
N#Cc1cccc(-c2ccc([C@H]3[C@H](CO)N4CCCCN(C(=O)Cc5ccccc5)C[C@@H]34)cc2)c1,-35,0,·,·,·,·,·,
Cc1cccc(S(=O)(=O)N2[C@@H]3c4ccc(-c5ccncc5)c(=O)n4C[C@H]2[C@H](CO)[C@H]3C(=O)O)c1,2,0,·,·,·,·,·,
O=C1NCN(c2ccccc2)C12CCN(C(CCc1ccccc1)c1nnnn1C1CCCC1)CC2 (stereo not given),2,0,8,0,8.8*,9,9.4*,
SMILES,rRNA inh HTS,FGF22 binding,ADAM10 inh,proKLK7 act,ADAM17 inh,ADAM10 ctr,ADAM17 confirm,others
COC(=O)C1=C(c2ccc(OC(F)(F)F)cc2)C[C@@H]2CC[C@H]1N2C(=O)NCc1cc(C)oc1C(F)(F)F,5,0,19,0,11*,29*,15*,
O=c1[nH]c(=O)n(Cc2ccco2)c(O)c1C=NCc1ccc2c(c1)OCO2,·,·,-51,0,9.3*,10,4,
COC(=O)C1=C(c2ccc(OC(F)(F)F)cc2)C[C@@H]2CC[C@H]1N2C(=O)NCc1ccc(F)cc1,4,0,15,-1,3,·,·,
COC(=O)C1=C(c2ccccc2OCc2ccccc2)C[C@@H]2CC[C@H]1N2C(=O)NCc1cccc(F)c1,-8,0,3,1,1,·,·,
COC(=O)C1=C(c2ccccc2OCc2ccccc2)C[C@@H]2CC[C@H]1N2C(=O)NCc1ccc(Cl)cc1,10,1,19,-1,9.7*,17,11*,
O=C1NCN(c2ccccc2)C12CCN(C(CCc1ccccc1)c1nnnn1C1CCCCC1)CC2 (stereo not given),19,0,-5,1,-2,·,·,
Cc1cc(C)cc(OCCOc2cccc(C=C3C(=O)NC(=O)NC3=O)c2)c1,-9,0,1,0,0,·,·,
O=C(Cc1ccccn1)N1CCCCN2[C@H](CO)[C@@H](c3ccc(-c4ccccc4)cc3)[C@@H]2C1,-1,0,·,·,·,·,·,
COC(=O)C1=C(c2ccc(-c3ccccc3)c(F)c2)C[C@@H]2CC[C@H]1N2C(=O)NCCc1ccccc1,1,0,19,-1,9.0*,13,7,
O=C(O)C1=CC2c3ccccc3C1c1ccccc12,-6,0,-7,0,-1,·,·,
COC(=O)[C@H]1[C@H](CO)[C@H]2Cn3c(ccc(-c4ccccc4)c3=O)[C@@H]1N2CC1CCOCC1,2,0,·,·,·,·,·,
